# Several values for one entry are separate records, joined by “and”; a condition that tells them apart may be missing. Equal entries are not always repeated.
# Columns and labels:
# Experiment in all cases: cell viability relative to vehicle control; higher = less cytotoxic
# Conditions in all cases: 10 µM
# K562 = test system: K562
# Outline: (§1)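 Mutant clones made by CRISPR editing and their isogenic wild-type counterparts, from four leukaemia lines, were exposed to a single 10 µM dose of each library compound for 48 h. The supernatant was then removed and CellTiter-Glo luminescence was read. Viability was reported as percent of the on-plate vehicle control.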
# MARIMO = test system: MARIMO
# Outline: as §1
# MOLM14 = test system: MOLM14
# Outline: as §1
# OCI-AML2 = test system: OCI-AML2
# Outline: as §1
SMILES,cell viability (K562; SRSF2 genotype: SRSF2 wt/wt),cell viability (MARIMO; SRSF2 genotype: SRSF2 P95H/wt),cell viability (MARIMO; SRSF2 genotype: SRSF2 wt/wt),cell viability (MOLM14; SRSF2 genotype: SRSF2 P95H/wt),cell viability (MOLM14; SRSF2 genotype: SRSF2 wt/wt),cell viability (OCI-AML2; SRSF2 genotype: P95H/wt),cell viability (OCI-AML2; SRSF2 genotype: wt/wt),cell viability (K562; SRSF2 genotype: SRSF2 P95H/wt)
COc1ccc(F)c(F)c1C(=O)c1cnc(NC2CCN(S(C)(=O)=O)CC2)nc1N,54.3%,11.3%,12.1%,1.28%,0.27%,3.74%,15.6%,
C[C@@H](OC[C@@]1(c2ccccc2)CC[C@]2(CCC(=O)N2)CN1)c1cc(C(F)(F)F)cc(C(F)(F)F)c1 [Rolapitant],68.8%,52.3%,48.8%,54.5%,44.5%,45.2%,39.1%,54% and 72.1%
Cc1nc(C)c(C)nc1C [Tetramethylpyrazine],118%,107%,111%,108%,107%,112%,116%,111% and 112%
CC(C)c1nc(CN(C)C(=O)N[C@@H](CCN2CCOCC2)C(=O)N[C@H](CC[C@H](Cc2ccccc2)NC(=O)OCc2cncs2)Cc2ccccc2)cs1 [Cobicistat (GS-9350)],95.7%,94.7%,104%,94.3%,98.3%,95%,83.8%,88.4% and 101%
CCNC(=O)CCC/C=C\C[C@@H]1[C@@H](/C=C/[C@@H](O)CCc2ccccc2)[C@H](O)C[C@@H]1O [Bimatoprost],96.8%,95.4%,98.3%,98.4%,98.3%,105%,98.8%,99.5% and 99.1%
Cc1cnc(-c2cnc(NCCNc3ccc(C#N)cn3)nc2-c2ccc(Cl)cc2Cl)[nH]1,63.6% and 69.4%,96.3% and 94.4%,119% and 126%,87.2% and 98.8%,103% and 110%,95.8% and 99.6%,124% and 133%,
CC(=O)Oc1cc(C)c(OC(C)=O)c2ccccc12 [Menadiol Diacetate],95.2%,49.6%,53.5%,15.3%,7.05%,5.63%,11.2%,
COc1cc2c(cc1O)CC[n+]1cc3c(OC)c(OC)ccc3cc1-2 [Jatrorrhizine],95.8%,107%,103%,101%,99.8%,105%,98.2%,91.4% and 98.7%
C[C@H]1[C@H](C)CC[C@]2(C(=O)O)CC[C@]3(C)C(=CC[C@@H]4[C@@]5(C)CCC(=O)C(C)(C)[C@@H]5CC[C@]43C)[C@H]12 [Ursonic acid],55.8%,27.6%,19%,28.4%,19.4%,24.6%,16.9%,37.2% and 50.8%
NC(=O)c1cccc(-c2cc(Nc3ccc(OC(F)(F)F)cc3)ncn2)c1,26.8%,70.1%,58.7%,102%,102%,43.7%,55.3%,
CC(C)=C[C@H]1C[C@](C)(O)[C@@H]2[C@H]3CC[C@@H]4[C@@]5(C)CC[C@H](O[C@@H]6OC[C@H](O)[C@H](O[C@@H]7O[C@H](CO)[C@@H](O)[C@H](O)[C@H]7O[C@@H]7OC[C@@H](O)[C@H](O)[C@H]7O)[C@H]6O[C@@H]6O[C@@H](C)[C@H](O)[C@@H](O)[C@H]6O)C(C)(C)[C@@H]5CC[C@@]4(C)[C@@]34CO[C@@]2(C4)O1 [Jujuboside B],102%,108%,113%,107%,106%,97.2%,108%,117% and 106%
CCC(=O)O[C@H]1[C@H](O[C@@H]2[C@@H](C)[C@H](O[C@H]3C[C@@](C)(OC)[C@@H](O)[C@H](C)O3)[C@@H](C)C(=O)O[C@H](CC)[C@@](C)(O)[C@H](O)[C@@H](C)C(=O)[C@H](C)C[C@@]2(C)O)O[C@H](C)C[C@@H]1N(C)C [Erythromycin estolate],90.4%,92.3%,105%,96.4%,95.8%,77.5%,76.8%,92.3% and 89.5%
Cc1cnc(C(=O)NCCc2ccc(S(=O)(=O)NC(=O)NC3CCCCC3)cc2)cn1 [Glipizide (Glucotrol)],91.6%,90.9%,104%,94.3%,92.5%,96.6%,97.4%,93.8% and 94.9%
CN1C(=O)[C@@H](NC(=O)c2n[nH]c(Cc3ccccc3)n2)COc2ccccc21,103%,103%,105%,103%,106%,106%,106%,97.3% and 106%
CC[C@H]1OC(=O)C[C@@H](O)[C@H](C)[C@@H](O[C@@H]2O[C@H](C)[C@@H](O)[C@H](N(C)C)[C@H]2O)[C@@H](CCN2C[C@H](C)C[C@H](C)C2)C[C@@H](C)C(=O)/C=C/C(C)=C/[C@@H]1CO[C@@H]1O[C@H](C)[C@@H](O)[C@@H](OC)[C@H]1OC [Tilmicosin phosphate],108%,98%,103%,106%,101%,108%,112%,102%
Cc1cnc(Nc2ccc(F)cc2Cl)nc1-c1c[nH]c(C(=O)NC(CO)c2cccc(Cl)c2)c1 (stereo not drawn),72.9%,44.9%,46%,58.5%,48.1%,47.4%,47.7%,60.8% and 83.2%
CC[C@@]1(O)C(=O)OCc2c1cc1n(c2=O)Cc2cc3c(CN(C)C)c(O)ccc3nc2-1 [Topotecan],17.5%,4.92%,3.84%,1.67%,0.8%,3.47%,7.65%,20.3% and 28%

SMILES,cell viability (K562; SRSF2 genotype: SRSF2 wt/wt),cell viability (MARIMO; SRSF2 genotype: SRSF2 P95H/wt),cell viability (MARIMO; SRSF2 genotype: SRSF2 wt/wt),cell viability (MOLM14; SRSF2 genotype: SRSF2 P95H/wt),cell viability (MOLM14; SRSF2 genotype: SRSF2 wt/wt),cell viability (OCI-AML2; SRSF2 genotype: P95H/wt),cell viability (OCI-AML2; SRSF2 genotype: wt/wt),cell viability (K562; SRSF2 genotype: SRSF2 P95H/wt)
CC1(C)C[C@@H]1C(=O)N/C(=C\CCCCSC[C@H](N)C(=O)O)C(=O)O [Cilastatin],105%,97%,100%,104%,103%,102%,110%,104% and 93.4%
C[C@H]1O[C@@H](O[C@H]2CC[C@@]3(C)[C@@H](CC[C@]4(C)[C@@H]3C=C[C@]35OC[C@@]6(CCC(C)(C)C[C@H]63)[C@@H](O)C[C@]54C)[C@]2(C)CO)[C@H](O)[C@@H](O[C@@H]2O[C@H](CO)[C@@H](O)[C@H](O)[C@H]2O)[C@H]1O [Saikosaponin A],23.1%,40.9%,46.1%,23.8%,28.7%,42.2%,45%,
O=C(NC1CCNCC1)c1n[nH]cc1NC(=O)c1c(Cl)cccc1Cl,26.4% and 27.1%,13.2% and 15.4%,6.7% and 6.57%,3.09% and 4.11%,0.56% and 0.84%,5.65% and 5.71%,17.9% and 18%,
C1CNCCNCCNCCN1 [Cyclen],106%,107%,111%,103%,103%,105%,102%,100% and 102%
COc1ccc2[nH]cc(CCNC(C)=O)c2c1 [Melatonin],100%,109%,101%,103%,105%,118%,103%,104% and 109%
O=C(O[C@@H]1O[C@@H]2COC(=O)c3cc(O)c(O)c(O)c3-c3c(cc(O)c(O)c3O)C(=O)O[C@H]([C@H]1O)[C@@H]2O)c1cc(O)c(O)c(O)c1 [Corilagin],81.5%,86.9%,81.3%,86.4%,82.2%,103%,96.2%,
O=C(/C=C/c1ccc(O)c(O)c1/C=C/c1ccc(O)c(O)c1)O[C@H](Cc1ccc(O)c(O)c1)C(=O)O [Salvianolic acid A],70.5%,86.4%,94.7%,73.7%,62.1%,98.2%,95%,
c1cc(-c2cnn3cc(-c4ccc(OCCN5CCCCC5)cc4)cnc23)ccn1 [Dorsomorphin (Compound C)],64.1%,73.8%,80.9%,16.4%,10.9%,33.1%,36.2%,
C[C@H](NCc1ccc(OCc2cccc(F)c2)cc1)C(N)=O,99.9%,105%,102%,98.2%,98.2%,115%,106%,102%
CCNC(=O)C#Cc1ccc2c(C(=Nc3ccc(CN(C)C)cc3)c3ccccc3)c(O)[nH]c2c1,53.4%,26.7%,25.1%,4.97%,7.91%,11.9%,17.2%,
COc1cc2nccc(Oc3ccc(NC(=O)C4(C(=O)Nc5ccc(F)cc5)CC4)cc3)c2cc1OC,20.6%,69.1%,66.8%,5.29%,5.9%,19.2%,28%,9.94% and 12.3%
CCOCCn1c(C2CCN(CCc3ccc(C(C)(C)C(=O)O)cc3)CC2)nc2ccccc21 [Bilastine],113%,107%,104%,107%,106%,108%,96.2%,105% and 108%
Nc1ccc(S(N)(=O)=O)cc1 [Sulfanilamide],98.9%,102%,107%,96.2%,102%,102%,110%,99.1% and 101%
COc1cc2c[n+](C)c3c4cc5c(cc4ccc3c2cc1OC)OCO5 [Nitidine Chloride],46.1%,38.6%,34.6%,0.55%,0.7%,0.61%,0.76%,
c1nc2c(NC3CCCCC3)nc(Nc3ccc(N4CCOCC4)cc3)nc2[nH]1 [Reversine],70.6%,38%,33.8%,9.79%,7.29%,10.8%,16.3%,
CC1(C)CC[C@]2(C(=O)O)CC[C@]3(C)C(=CC[C@@H]4[C@@]5(C)CC[C@H](O[C@@H]6O[C@H](C(=O)O)[C@@H](O)[C@H](O[C@@H]7OC[C@@H](O)[C@H](O)[C@H]7O)[C@H]6O)C(C)(C)[C@@H]5CC[C@]43C)[C@@H]2C1 [Momordin Ic],88.8%,103%,108%,110%,103%,97.2%,96.6%,
O=C(NCCN1CCOCC1)Nc1ccc(C(=O)/C=C/c2cccc(N3CCOCC3)n2)cc1,15.2%,21.2%,19.2%,1.13%,1.01%,5.44%,16.6%,

# Source: the supplement of paper PMC10981050
